Compounds with a hit are over-represented: about 28% of the library has one in this group of screens.
CYP2C9 inhib: inhibitors of human CYP2C9; inhibition, % at 5 µM; actives 20% (n = 96,000); P11712; CYP2C9 Supersomes, luciferin-H conversion, luminescence; AID 777;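 active = blocking of liver enzyme CYP2C9 beyond about 50% at 5 µM, limit read from the data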
Target sequence (P11712 whole entry, looked up): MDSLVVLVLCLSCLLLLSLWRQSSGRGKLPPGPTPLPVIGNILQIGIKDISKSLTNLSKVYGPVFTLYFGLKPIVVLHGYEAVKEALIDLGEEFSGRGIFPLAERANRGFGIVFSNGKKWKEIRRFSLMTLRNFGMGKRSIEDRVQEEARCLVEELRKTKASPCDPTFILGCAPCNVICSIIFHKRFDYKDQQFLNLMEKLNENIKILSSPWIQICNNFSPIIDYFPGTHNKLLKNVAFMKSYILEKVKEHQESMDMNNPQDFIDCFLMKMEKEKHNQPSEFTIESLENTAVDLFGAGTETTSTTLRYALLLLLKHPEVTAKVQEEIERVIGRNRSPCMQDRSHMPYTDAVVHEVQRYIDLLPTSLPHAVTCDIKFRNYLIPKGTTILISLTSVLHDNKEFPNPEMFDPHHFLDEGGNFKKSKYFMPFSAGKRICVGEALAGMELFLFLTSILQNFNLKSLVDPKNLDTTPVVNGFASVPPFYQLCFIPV
CYP2C19 inhib: blocks human cytochrome P450 2C19. inhibition, % at 5 µM. P33261. CYP2C19 Supersomes, luciferin-H EGE luminescence, 30 min. actives 21% (n = 96,000);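 active = CYP2C19 inhibition above a set limit at 5 µM in the primary screen, cut at about 50% in these data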;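 note: plate controls were negative control wells for no effect and 2.5 mM tranylcypromine positive control for full effect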
CYP2C19 act: cytochrome P450 2C19 (human) activation | P33261 | recombinant CYP2C19, luciferin-H EGE luminescence; hits give high values; 0 = fully inhibited enzyme, 1 = untreated enzyme | activation factor at 5 µM | 96,000 tested, under 10 active;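 active = activation factor of at least 2 at 5 µM in the primary screen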;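 note: 0 = wells with 2.5 mM tranylcypromine and 1 = vehicle-only wells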
CYP2C9 activ: increases human cytochrome P450 2C9 activity; AID 1024; actives 1.4% (n = 96,000); P11712; activation factor at 5 µM; recombinant CYP2C9, luciferin-H conversion, luminescence; hits give high values; factor 1 = untreated enzyme, 0 = blocked;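 active = activation factor of 2 or more for CYP2C9 at a 5 µM dose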;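 note: 0 = sulfaphenazole-blocked wells and 1 = vehicle-only wells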
PTK2B oligo ant: blocks oligomerization of human Pyk2 in cells | Q14289 | actives 0.83% (n = 99,000) | z-score (the deposit names both 25 µM and 10 µM) | Q293 cells, Pyk2 FERM NanoBiT luminescence; hits give low values;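 active = Z-score of -3 or lower, scaled per plate to the spread of control and sample wells; inactive = z-score above -3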;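 note: negative z-score means lost luminescence so less FERM oligomerization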
* hit, by the source's call; x = no result shown.

SMILES	CYP2C9 inhib	CYP2C19 inhib	CYP2C19 act	CYP2C9 activ	PTK2B oligo ant
Cc1ccc(Sc2ccc(N)cc2C#N)cc1	x	x	x	x	0.44
CN1CCN(C(=S)Nc2ccc([N+](=O)[O-])cc2)CC1	8	15	0.8	0.9	-0.27
CCOC(=O)Nc1ccc2c(c1)N(C(=O)OC)c1ccccc1CC2	85*	70*	0.3	0.1	-1.4
CC(C)(C)OC(=O)N[C@@H](Cc1ccccc1)C(=O)N1CCC(C(=O)O)CC1	-7	17	0.8	1.1	-0.53
O=C(CSc1nnc(-c2ccco2)n1CC1CCCO1)NC1CCCC1 (stereo not drawn)	-23	54*	0.5	1.2	-0.09
NC(=O)c1ccsc1NC(=O)COC(=O)c1ccccc1NCc1ccco1	90*	74*	0.3	0.1	-1.4
COc1cc(OC)cc(C(=O)N(Cc2nc(-c3cccc(C)c3)no2)C(C)C)c1	95*	86*	0.1	0.1	-1.1
CCOc1ccc(OCC)c(-c2c(=O)n(OCc3ccc(C(C)(C)C)cc3)c3ccccc3[n+]2[O-])c1	52*	88*	0.1	0.5	-1.5
COCCNC(=O)NC(=O)COC(=O)Cc1ccc2c(c1)OCCO2	-2	2	1	1	1.2
COc1ccc(OC)c(C2C(C(C)=O)=C(O)C(=O)N2Cc2cccnc2)c1 (stereo not drawn)	-3	-9	1.1	1	0.02
Cc1ccc(C)c(S(=O)(=O)NC(C)C(=O)Nc2ccc(-c3nc4ccccc4s3)cc2)c1 (stereo not drawn)	4	0	1	1	-0.39
Cc1nc(-c2cnn(-c3ccccc3)c2)c2cc(C)oc2n1	-3	-8	1.1	1	0.19
O=C(NCCN1CCOCC1)c1ccc2ccccc2c1	2	45	0.5	1	-0.12
COc1cc2c(cc1NC(=O)c1cc(-c3ccncc3)nc3ccc(C)cc13)oc1ccccc12	87*	61*	0.4	0.1	0.8
CC(C)(C)c1nc(SCC(=O)Nc2nc3c(s2)CCCC3)c2ccccc2n1	30	-1	1	0.7	-0.7
O=C(CSc1nnc(-c2ccc(O)cc2)n1Cc1ccco1)c1cccs1	78*	65*	0.3	0.2	-1.1
O=C(O)CNC(=O)C1COc2ccccc2O1 (stereo not drawn)	26	8	0.9	0.7	0.35
CCCCn1c(SCc2ccc(Cl)cc2)nc2c1c(=O)[nH]c(=O)n2C	25	19	0.8	0.8	-1.3
COCCn1c(SCc2nc3sc(C(=O)OC)c(C)c3c(=O)[nH]2)nc2ccccc21	91*	74*	0.3	0.1	-0.01
O=C(Nc1ccsc1C(=O)NC1CCCCC1)c1ccccc1	10	-6	1.1	0.9	-0.24
c1ccc2[nH]c(CSc3ncnc4c3oc3ccccc34)nc2c1	97*	69*	0.3	0	-0.88
CCN(Cc1ccncc1)C(=O)C1CCN(S(=O)(=O)c2cccs2)CC1	99*	80*	0.2	0	0.81
O=C(Cn1cnc2ccccc2c1=O)c1c[nH]c2ccccc12	31	53*	0.5	0.7	-0.53
Cc1onc(-c2c(F)cccc2Cl)c1C(=O)OCn1nnc2ccccc2c1=O	x	x	x	x	-1.5
COc1ccccc1NC(=O)c1sc2ncn(Cc3cccc(C)c3)c(=O)c2c1C	-20	8	0.9	1.2	0.66
SMILES	CYP2C9 inhib	CYP2C19 inhib	CYP2C19 act	CYP2C9 activ	PTK2B oligo ant
COc1cc(OC)c(-c2nn3c(C4CCCCC4)nnc3s2)cc1OC	85*	84*	0.2	0.1	-1.3
CCOP(=O)(OCC)c1nc(/C=C/c2ccccc2)oc1NCc1ccc(OC)cc1	78*	98*	0	0.2	-0.66
O=C(OCc1ccc2c(c1)OCO2)c1cccc(S(=O)(=O)N2CCCCC2)c1	99*	92*	0.1	0	-1.1
CCOC(=O)c1c(NC(=O)CSc2nnnn2-c2ccccc2)sc2c1CCC(C)C2 (stereo not drawn)	81*	29	0.7	0.2	1.1
CCCNC(=O)C1CN(S(=O)(=O)c2ccccc2)CCN1S(=O)(=O)c1ccccc1 (stereo not drawn)	1	8	0.9	1	0.03
Cc1ccc(CNC(=O)Cn2c([N+](=O)[O-])cnc2C)cc1	0	3	1	1	0.36
O=C(NCCCN1CCN(c2cccc(Cl)c2)CC1)c1cccc(N2CCCC2=O)c1	x	x	x	x	1.2
Cc1c(NC(=O)c2ccc(N3CCCC3)c([N+](=O)[O-])c2)cccc1-c1nc2ccccc2s1	56*	18	0.8	0.4	-0.71
Cc1nnc(NC(=O)C2c3ccccc3Oc3ccccc32)s1	x	x	x	x	-1.9
Cc1ccc(S(=O)(=O)CCC(=O)Nc2nccs2)cc1	0	22	0.8	1	1.2
CN(C)c1nc(-c2ccccc2)c2cnn(Cc3ccccc3)c2n1	35	67*	0.3	0.7	-1.6
COc1cc(S(=O)(=O)NC2CCCCC2)ccc1Cl	x	x	x	x	-2.4
O=c1c2c(C(F)(F)F)cc(C(F)(F)F)nc2[nH]n1-c1ccccc1	84*	2	1	0.2	-1.6
O=C(Nc1ccccc1-c1ccccc1)C(c1ccccc1)c1ccccc1	x	x	x	x	-1.1
Cn1c(=O)oc2cc(S(=O)(=O)NCCc3ccccc3)ccc21	-36	80*	0.2	1.4	0.82
COc1cc(OC)cc(-n2nnnc2SCC(=O)NCc2ccc3c(c2)OCO3)c1	-47	53*	0.5	1.5	0.51
CCC(=O)c1ccc(OCC(O)CN(CCc2ccccc2)Cc2ccccc2)cc1 (stereo not drawn)	70*	53*	0.5	0.3	-0.26
Clc1ccccc1CSc1nnc(Cn2cnc3ccccc32)n1-c1ccccc1	2	61*	0.4	1	0.06
CC(C)c1cc(CN2CCN(CCC#N)CC2)cc(C(C)C)c1O	-21	-12	1.1	1.2	1.2
COC(=O)CCC(=O)NNC(=O)c1cccc(Cl)c1	2	4	1	1	0.01
c1ccc(-c2cnnc(N3CCCCC3)n2)cc1	43	83*	0.2	0.6	-0.02
CCOC(=O)c1c(C)[nH]c(C)c1C(=O)COC(=O)c1cccc(S(=O)(=O)NC)c1	4	100*	0	1	0.57
N#Cc1nc(-c2ccc(Cl)cc2)oc1NCc1cccc2c1OCO2	94*	34	0.7	0.1	-0.28
O=C(NC(=O)c1ccccc1)NC1(C(F)(F)F)OCCO1	42	76*	0.2	0.6	x
CCOc1ccc(-c2cn(CCC#N)cn2)cc1	41	65*	0.3	0.6	1.9
Cc1cc(NCCN2CCOCC2)n2c(nc3ccccc32)c1C#N	42	22	0.8	0.6	-0.22
O=C(CSc1nnc(-c2ccccn2)n1Cc1ccco1)c1ccc(-c2ccccc2)cc1	28	0	1	0.7	1.2
CCc1nn(C(C)C(=O)N2CCN(Cc3ccccc3)CC2)c(=O)c2cc3occc3n12 (stereo not drawn)	67*	66*	0.3	0.3	-0.9
COc1c[nH]n(C2CCCCC2)c(=O)c1=O	22	2	1	0.8	-0.13
O=C(Cc1ccc(Cl)c(Cl)c1)OCC(=O)c1ccc[nH]1	52*	91*	0.1	0.5	1.1

Source: PubChem BioAssay (Sanford-Burnham Center for Chemical Genomics)
